# Screening data as filed in PubChem BioAssay.
# GLS inh: glutaminase GLS (human) inhibition | GLS enzymatic activity, qHTS titration | Potency, µM (titrated, usually from 45.5 µM), usual class: inhibitors | hit rate 0.21% among 410,000; active = well fitted inhibition curve with a large enough effect; inconclusive = small, poorly fitted or top-dose-only effect, or another doubt; inactive = no such curve, though single readings can be large or run the other way
#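 Human kidney-isoform GLS in 45 mM KH2PO4 pH 8.2, 0.02% Tween-20, with compound, started with 1mM L-Glutamine (added stock). Glutamate oxidase/HRP/Amplex red coupled fluorescence read at start and after 30 min at RT.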
# CXXC DNA block: blocks binding of human MLL CXXC domain to DNA; Q03164; MLL-CXXC / FITC-HOXA9 DNA fluorescence polarization; Potency, µM (top dose mostly 115 µM), actives largely listed as inhibitors; hit rate 0.037% among 290,000; AID 2662; active = well fitted inhibition curve with a large enough effect in the polarisation, with a control signal flat, not every such curve was filed as active; inconclusive = small, poorly fitted or top-dose-only effect, or effect the other way, or a change in a side signal; inactive = no such curve, though single readings can be large or run the other way; the % refers to the polarisation
# Target sequence (Q03164 whole entry, looked up, the tested form may be a part): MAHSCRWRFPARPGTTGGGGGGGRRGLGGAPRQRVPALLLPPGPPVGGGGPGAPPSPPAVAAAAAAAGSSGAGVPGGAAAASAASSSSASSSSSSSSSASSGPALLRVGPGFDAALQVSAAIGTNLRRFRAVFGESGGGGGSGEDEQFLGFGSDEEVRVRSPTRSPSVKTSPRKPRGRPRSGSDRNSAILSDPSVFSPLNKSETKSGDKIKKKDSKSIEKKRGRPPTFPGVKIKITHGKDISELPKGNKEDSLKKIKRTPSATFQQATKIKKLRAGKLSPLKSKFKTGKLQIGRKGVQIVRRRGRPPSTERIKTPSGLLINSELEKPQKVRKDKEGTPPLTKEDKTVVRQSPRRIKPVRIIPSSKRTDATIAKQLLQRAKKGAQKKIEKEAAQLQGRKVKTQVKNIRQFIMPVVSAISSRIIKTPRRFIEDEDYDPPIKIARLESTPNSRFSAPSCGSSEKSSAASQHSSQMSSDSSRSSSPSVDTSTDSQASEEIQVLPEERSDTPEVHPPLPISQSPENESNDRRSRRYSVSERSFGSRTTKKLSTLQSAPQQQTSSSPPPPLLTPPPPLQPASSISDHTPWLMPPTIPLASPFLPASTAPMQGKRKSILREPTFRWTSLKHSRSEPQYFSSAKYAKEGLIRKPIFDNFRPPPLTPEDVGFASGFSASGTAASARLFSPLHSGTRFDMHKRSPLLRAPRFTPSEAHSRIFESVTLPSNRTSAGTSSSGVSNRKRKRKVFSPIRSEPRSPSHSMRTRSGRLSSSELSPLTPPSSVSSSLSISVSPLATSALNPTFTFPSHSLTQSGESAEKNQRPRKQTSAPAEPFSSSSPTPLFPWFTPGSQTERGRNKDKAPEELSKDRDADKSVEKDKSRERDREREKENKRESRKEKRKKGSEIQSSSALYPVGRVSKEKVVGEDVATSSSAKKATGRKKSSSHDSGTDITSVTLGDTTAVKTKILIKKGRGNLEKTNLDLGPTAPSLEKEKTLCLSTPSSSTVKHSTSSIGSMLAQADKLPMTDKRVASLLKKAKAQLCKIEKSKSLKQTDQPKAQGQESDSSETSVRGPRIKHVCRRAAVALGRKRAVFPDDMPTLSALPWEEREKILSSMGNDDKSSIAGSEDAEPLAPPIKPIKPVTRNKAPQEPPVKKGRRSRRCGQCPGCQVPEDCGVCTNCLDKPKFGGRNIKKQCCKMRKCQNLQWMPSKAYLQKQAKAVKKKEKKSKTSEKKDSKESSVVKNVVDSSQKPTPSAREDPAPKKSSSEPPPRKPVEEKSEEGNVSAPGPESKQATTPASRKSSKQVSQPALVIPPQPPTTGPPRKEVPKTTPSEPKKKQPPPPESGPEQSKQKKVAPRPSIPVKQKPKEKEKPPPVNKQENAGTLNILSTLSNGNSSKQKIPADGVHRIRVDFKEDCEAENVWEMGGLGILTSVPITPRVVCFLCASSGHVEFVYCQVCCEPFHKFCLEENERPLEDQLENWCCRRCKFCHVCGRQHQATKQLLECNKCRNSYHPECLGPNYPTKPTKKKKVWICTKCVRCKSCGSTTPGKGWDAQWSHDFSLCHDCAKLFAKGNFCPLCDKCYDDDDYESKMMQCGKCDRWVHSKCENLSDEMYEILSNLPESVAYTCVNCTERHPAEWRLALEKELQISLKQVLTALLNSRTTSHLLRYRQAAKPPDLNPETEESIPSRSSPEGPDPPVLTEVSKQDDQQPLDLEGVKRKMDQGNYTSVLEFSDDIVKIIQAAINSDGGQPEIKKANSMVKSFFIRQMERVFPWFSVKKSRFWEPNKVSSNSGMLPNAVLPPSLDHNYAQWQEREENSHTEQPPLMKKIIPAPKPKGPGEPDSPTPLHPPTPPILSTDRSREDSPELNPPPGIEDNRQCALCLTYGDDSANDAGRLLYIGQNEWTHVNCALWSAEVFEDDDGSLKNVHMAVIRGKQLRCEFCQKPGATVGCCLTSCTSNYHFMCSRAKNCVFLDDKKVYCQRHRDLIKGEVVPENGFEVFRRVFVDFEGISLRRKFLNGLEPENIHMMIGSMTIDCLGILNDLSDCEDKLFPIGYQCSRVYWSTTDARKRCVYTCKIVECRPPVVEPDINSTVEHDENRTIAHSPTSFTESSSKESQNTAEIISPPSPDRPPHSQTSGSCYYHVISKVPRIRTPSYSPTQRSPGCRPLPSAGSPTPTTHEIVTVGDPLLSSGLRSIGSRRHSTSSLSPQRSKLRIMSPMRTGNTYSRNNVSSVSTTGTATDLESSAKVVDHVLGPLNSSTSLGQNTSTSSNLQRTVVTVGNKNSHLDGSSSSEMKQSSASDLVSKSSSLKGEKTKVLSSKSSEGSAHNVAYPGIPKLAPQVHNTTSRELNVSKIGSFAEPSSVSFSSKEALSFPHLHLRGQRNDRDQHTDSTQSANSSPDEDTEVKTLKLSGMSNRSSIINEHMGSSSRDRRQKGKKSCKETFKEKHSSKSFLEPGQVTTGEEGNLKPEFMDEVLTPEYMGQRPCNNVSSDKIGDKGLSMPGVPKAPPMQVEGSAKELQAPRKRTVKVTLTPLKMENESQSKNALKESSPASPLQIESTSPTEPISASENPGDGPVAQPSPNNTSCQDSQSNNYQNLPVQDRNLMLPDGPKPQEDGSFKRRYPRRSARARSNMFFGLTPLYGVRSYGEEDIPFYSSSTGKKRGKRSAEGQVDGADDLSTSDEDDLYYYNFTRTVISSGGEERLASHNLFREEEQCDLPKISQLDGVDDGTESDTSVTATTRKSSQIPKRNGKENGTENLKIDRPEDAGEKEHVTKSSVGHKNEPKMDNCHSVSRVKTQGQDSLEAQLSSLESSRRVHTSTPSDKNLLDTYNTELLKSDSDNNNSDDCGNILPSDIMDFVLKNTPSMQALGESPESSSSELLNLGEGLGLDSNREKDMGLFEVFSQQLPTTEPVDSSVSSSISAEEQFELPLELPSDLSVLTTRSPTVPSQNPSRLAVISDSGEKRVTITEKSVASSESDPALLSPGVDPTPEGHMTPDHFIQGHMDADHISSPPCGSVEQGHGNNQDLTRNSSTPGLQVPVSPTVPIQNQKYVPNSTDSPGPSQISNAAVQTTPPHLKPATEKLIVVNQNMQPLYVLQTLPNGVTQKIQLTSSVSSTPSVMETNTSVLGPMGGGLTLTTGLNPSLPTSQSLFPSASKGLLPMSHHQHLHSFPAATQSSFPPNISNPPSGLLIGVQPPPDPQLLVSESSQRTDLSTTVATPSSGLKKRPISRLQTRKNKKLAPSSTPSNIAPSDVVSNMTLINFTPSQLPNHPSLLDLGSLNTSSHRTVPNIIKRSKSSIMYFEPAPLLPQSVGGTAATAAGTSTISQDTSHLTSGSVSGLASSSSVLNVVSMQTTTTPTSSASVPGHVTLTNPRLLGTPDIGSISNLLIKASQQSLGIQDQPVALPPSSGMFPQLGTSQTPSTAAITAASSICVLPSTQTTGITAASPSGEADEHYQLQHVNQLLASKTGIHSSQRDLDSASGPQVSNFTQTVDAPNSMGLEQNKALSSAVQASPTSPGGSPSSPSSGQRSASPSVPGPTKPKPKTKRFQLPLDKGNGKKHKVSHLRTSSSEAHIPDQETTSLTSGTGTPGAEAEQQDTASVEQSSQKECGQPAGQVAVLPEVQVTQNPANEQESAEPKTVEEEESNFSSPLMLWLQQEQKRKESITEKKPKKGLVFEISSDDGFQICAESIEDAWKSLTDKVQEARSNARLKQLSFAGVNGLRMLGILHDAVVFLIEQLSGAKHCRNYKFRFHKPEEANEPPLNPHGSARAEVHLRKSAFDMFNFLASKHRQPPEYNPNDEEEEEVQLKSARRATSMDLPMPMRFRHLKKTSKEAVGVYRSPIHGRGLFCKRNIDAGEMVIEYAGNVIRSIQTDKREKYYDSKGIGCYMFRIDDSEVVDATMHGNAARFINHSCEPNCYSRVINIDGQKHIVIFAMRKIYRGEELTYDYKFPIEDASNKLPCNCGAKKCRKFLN
#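 Purified MLL-CXXC (added from a 7 uM solution) was preincubated 5 min at ambient with pinned compounds in 50 mM Tris-HCl pH 7.5, 50 mM NaCl, 1 mM DTT, 0.05% BSA. Fluorescein-labeled HOX-A9 DNA (50 nM solution) followed, 30 min, then polarization read.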
# Menin-MLL TR inh: displaces Texas Red mutant MLL peptide from human menin; hit rate 0.23% among 270,000; Potency, µM (top dose mostly 61.6 µM), actives largely listed as inhibitors; Menin + Texas Red MLL mutant peptide, fluorescence polarization; O00255; active = well fitted inhibition curve with a large enough effect in the polarisation, with a control signal flat, not every such curve was filed as active; inconclusive = small, poorly fitted or top-dose-only effect, or effect the other way, or a change in a side signal; inactive = no such curve, though single readings can be large or run the other way; the % refers to the polarisation
# Six1-Eya2 inh: Six1/Eya2 interaction inhibition; Q15475+O00167; hit rate 0.56% among 360,000; activity change, % (no concentration beside the values); AlphaScreen GST-Six1/His-Eya2 binding, biochemical; active compounds read low
#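 GST-Six1 + His-Eya2 (5X stock: 250/500 nM); Tris pH 8.0, 300 mM NaCl, 0.05% BSA, 0.02% Tween 20; GSH donor/Ni acceptor beads; 1 h 37 °C dark; AlphaScreen readout.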
# Menin-MLL FL inh: inhibitors of human menin-MLL interaction, wild-type MLL peptide. Fluorescence polarization, fluorescein-MLL peptide displacement from menin. FP activity change, % at 61.4 µM. 290,000 tested, under 10 active. AID 1766; active = well fitted curve in the direction sought with a large enough effect in the polarisation, not every such curve was filed as active; inconclusive = small, poorly fitted or top-dose-only effect, or effect the other way, or a change in a side signal; inactive = no such curve, though single readings can be large or run the other way; the % refers to the polarisation
# CtBP-E1A inh: CtBP/E1A binding inhibition. AlphaScreen GST-E1A/His-CtBP binding, 1536-well; active compounds read low. activity change, % (test concentration not listed). hit rate 0.49% among 340,000. AID 651724
#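 In 5 uL wells, 23 nL compound meets equimolar GST-E1A and His-CtBP (5X stock 125 nM each) for 2 h, 37 °C. Beads (5X, 50 ug/mL) then 1 h, 37 °C, dark.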
# A number is an active result; . = inactive; ? = inconclusive; / = no result given; ! = repeats disagree; [ ] = remark or other dose. Sampled rows, rich in hits. Any-hit rate of the full collection: about 0.83%. Rule as the data show it, unless noted: active = activity change below about -65%; inconclusive = mostly about -30% to -63%; inactive = weaker than that.
SMILES,GLS inh,CXXC DNA block,Menin-MLL TR inh,Six1-Eya2 inh,Menin-MLL FL inh,CtBP-E1A inh
CC(=O)C(=Nc1ccccc1Cl)NNc1ccc(Cl)cc1,?,.,.,-73,.,?
NC(=S)NN=Cc1nccc2c(C(F)(F)F)cccc12,.,/,/,-75,/,-72
Cc1c(CC(=O)O)c(=O)oc2c(C)c3occ(-c4ccc(F)cc4)c3cc12,.,.,.,.,.,-72
CCCNC(=O)Cn1ncc2c3ccccc3n(CCC)c2c1=O,.,/,/,/,/,/
CN1c2ccc([N+](=O)[O-])cc2N(C)C1(C)c1ccccc1 (centres undefined),.,.,.,-76,.,-80
Cc1[nH]n(-c2ccccc2)c(=O)c1/C=N\NC(=O)C1COc2ccccc2O1 (centres undefined),.,.,?,-88.7,.,-80.6
O=C(c1csnn1)N1CCC2(CC1)CN(c1cccc(-c3ccccc3)c1)C2,/,/,.,/,.,/
N=C(N)c1ccc(OCCCOc2ccc(C(=N)N)cc2)cc1,.,/,/,/,/,/
Cc1ccc(C(=O)Oc2cc(C)n(C)c(=O)c2)cc1,.,.,.,-95,.,.
CNc1cccnc1C=NNC(N)=S,.,/,/,-88,/,.
COC(=O)N/N=C/c1cc([N+](=O)[O-])cc(Br)c1O,.,.,.,.,.,.
COc1cc2nc(SCc3ccc(C(F)(F)F)cc3)n(Cc3cccs3)c(=N)c2cc1OC,/,.,.,.,.,.
COc1cc2c(cc1CC=C(C)C)C(=O)C[C@@H](c1ccc(O)cc1)O2,/,/,.,/,.,/
N#CC1=C(N)n2c(s/c(=C\c3ccco3)c2=O)=C(C#N)C1c1ccco1 (centres undefined),11µM,.,.,-71,?,?
CC1CC2C3CCC4=CC(=O)C=CC4(C)[C@@]3(F)C(O)CC2(C)[C@@]1(O)C(=O)CCl (some centres undefined),.,/,/,/,/,/
COc1ccccc1N1C(=O)C=C(Sc2nc(C)cc(C)n2)C1=O,7.94µM,.,/,.,.,.
NC(=O)OC[C@H](O)COc1ccc(Cl)cc1,.,.,.,/,.,/
Cc1ccccc1/C=N/n1c(-c2ccccn2)n[nH]c1=S,.,.,/,-90,.,.
Cc1ccc(C(=O)Nc2ccc(C(=O)O)cc2)cc1S(=O)(=O)N1CCC(C)CC1,.,/,/,/,/,/
COc1ccc(/C=C/C(=O)Oc2ccc(C)cc2)cc1,.,.,.,.,.,-70
O=C1CC(=O)N(Cc2ccco2)C(=O)N1,10µM,.,.,?,?,.
CCCCNC(=S)Nc1ccc2[nH]c(=O)[nH]c2c1,.,.,.,.,.,-67
Cc1ccc(C(=O)N/C(=C/c2ccco2)C(=O)NCCCn2ccnc2)cc1,.,.,.,?,?,.
O=C(CSc1ncccn1)NCc1ccc(F)cc1,.,.,.,.,.,.
COCC(=O)N/N=C/c1c(C)[nH]n(-c2ccccc2)c1=O,.,.,.,-76.8,.,-89.8
SMILES,GLS inh,CXXC DNA block,Menin-MLL TR inh,Six1-Eya2 inh,Menin-MLL FL inh,CtBP-E1A inh
Cc1nc(N2CCCC2)c2c(C(=O)Nc3ccc(Br)cc3F)c(C)oc2n1,.,/,/,/,/,/
O=C(CCN1C(=O)/C(=C/c2ccco2)SC1=S)Nc1ccc(O)cc1C(=O)O,.,?,?,-68,?,.
S=c1[nH]nc(-c2ccccn2)n1/N=C/c1ccc(Cl)cc1,.,.,/,-75,.,?
CN(C)c1ccc(C=c2c3ccccc3n3c2cc(-c2ccccc2)[n+]3C)cc1,.,/,/,?,/,.
COc1cc2nc(SCc3ccc(Cl)cc3Cl)n(Cc3cccs3)c(=N)c2cc1OC,.,.,40µM,.,.,.
C=CCc1c(C)nc(C)nc1N/N=C/c1ccccc1O,.,?,.,-81.0,?,-91.8
CCOC(=O)C1=C(C)N=c2s/c(=C/c3ccco3)c(=O)n2C1c1cccc(OC)c1 (centres undefined),.,.,?,.,?,.
COCCNc1nc2c(c(=O)n(Cc3ccccc3F)c(=O)n2C)n1C,16µM,.,.,.,.,/
Fc1ccc(C2=NC(c3cccc(C(F)(F)F)c3)=Nc3ccccc3N2)cc1,.,/,/,/,/,/
NC(=O)c1ccc(Nc2nnc(-c3ccc(O)cc3)c3ccccc23)cc1,.,.,.,?,.,.
O=C(CNC(=O)c1ccccc1Br)N/N=C/c1ccccc1O,.,.,.,-65,.,?
CN(C1=C(N2CCOCC2)C(=O)c2ccccc2C1=O)c1ccccc1,.,.,.,-82,.,?
N#Cc1ccc(CN2CCC3(CC2)CCN(C(=O)c2cc(C(F)(F)F)cc(C(F)(F)F)c2)CC3)cc1,/,/,.,/,.,/
Nc1c(Cl)ncnc1N/N=C/c1ccc2ccccc2n1,.,.,.,-80.4,?,-79.5
COc1cccc(C(=O)N/N=C/C(Br)=C/c2ccccc2)c1,.,.,.,.,.,-88
CCC(C)NC(=O)CSC1=Nc2ccccc2C2=NC(c3ccccc3)C(=O)N12 (centres undefined),13µM,.,.,.,.,.
O=C1CN(CC(=O)N2CCCCC2)c2ccccc2O1,.,.,.,.,.,.
COc1cc(OC)c2cc(C(=O)N/N=C/c3cccc(OC)c3O)[nH]c2c1,.,.,/,?,.,-75.5
O=C(/C=C/c1ccc(/C=C/C(=O)Nc2ccc(C3=NCCN3)cc2)cc1)Nc1ccc(C2=NCCN2)cc1,/,/,.,/,.,/
Cc1ccc(C)c(Cn2c(SCC(=O)NCc3ccccc3)nc3ccccc32)c1,.,/,/,/,/,/
COc1cccc(/C=N/n2c(-c3cc(C)[nH]n3)n[nH]c2=S)c1O,.,.,/,-68,.,-81
NC(=O)c1ccccc1C[C@H](C(=O)O)N1C(=O)c2ccc(C(=O)O)cc2C1=O,/,/,.,/,.,/
CC(C)=CCC/C(C)=C/CC/C(C)=C/CCC(=O)OC/C=C(\C)CCC=C(C)C,.,/,/,/,/,/
COc1ccc(CNc2ncnc3c2[nH]c2cc(OC)c(OC)cc23)cc1,.,.,/,?,.,?
O=C(NNC(=S)NC(=O)c1ccccc1[N+](=O)[O-])c1ccccc1O,.,.,?,-74,.,-94
O=C(N/N=C/c1sc(=O)[nH]c1-[n+]1ccccc1)c1ccccc1[O-],.,?,/,.,?,.
COc1ccc(Nc2nnc(-c3ccc(C(N)=O)cc3)c3ccccc23)cc1,.,.,?,-83,.,.
COc1ccc(/C=C/C(=O)C2C(=O)C=C(C)OC2=O)cc1O (centres undefined),7.08µM,.,.,.,?,.
O=C(Nc1ccc2c(c1)OCCO2)c1cccc2nc3ccccc3nc12,?,.,?,?,.,-68
